The results in this text go back to PubChem BioAssay (NCI).

The panel holds about 83,000 compounds, 20% with a hit somewhere; the sample as a whole holds those more often.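 Cells were grown in 96-well plates and exposed to the test compound at a single concentration for 48 hours; results are reported as percent growth, with values below 10 considered active.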 Unmarked numbers belong to inactive results. The source made the active and inactive calls.

Test systems include NCI-H23 lung; NCI-H226 lung; NCI-H322M lung; HOP-62 NSCLC; NCI-H460 lung; HOP-92 NSCLC; NCI-H522 lung; A549/ATCC NSCLC; 786-0 renal; COLO 205 colon.
What all share (assay): NCI-60 one-dose screen, 48 h (100 = growth as untreated, 0 = no growth, -100 = all killed)
Common to all, as to conditions: 10 µM unless noted

For the compound `C[C@@H](Nc1ncnc2ccc(-c3cnc(N)nc3)cc12)c1ccc(F)cc1`, the growth in the assay on NCI-H23 lung was 85.9%; in the assay on NCI-H226 lung, 89.1%; in the assay on NCI-H322M lung it was 37.8%; in the assay with HOP-62 NSCLC, 57.7%; in the assay on NCI-H460 lung, 99.2%; with HOP-92 NSCLC, 49.6%. For the same compound, the growth in the assay on NCI-H522 lung is 66.3%; in the assay on A549/ATCC NSCLC, 74%; in the assay with 786-0 renal, 68.9%; in the assay with COLO 205 colon it was 112%.
As to `S=c1cc(S)c2cc(Br)ccc2[nH]1`, the growth was 81.5% in the assay on NCI-H23 lung; 83.9% in the assay on NCI-H226 lung; 91.1% in the assay on NCI-H322M lung; 85.9% in the assay on HOP-62 NSCLC; 99.4% in the assay on NCI-H460 lung; 88.5% in the assay on HOP-92 NSCLC. In addition, the growth with NCI-H522 lung is 68.1%; with A549/ATCC NSCLC it was 89.5%; in the assay on 786-0 renal, 104%; in the assay with COLO 205 colon, 98.8%.
`CCCCCOc1ccc(/C=N/Nc2cc(C)nc3ccc(Cl)cc23)cc1`: the growth was 62.5% in the assay with NCI-H23 lung; 88% in the assay with NCI-H226 lung; 44.3% in the assay with NCI-H322M lung; 29.7% with HOP-62 NSCLC; -63.1% (active) in the assay on NCI-H460 lung; 56.7% with HOP-92 NSCLC. Besides, the growth in the assay on NCI-H522 lung is -30.6% (active); with A549/ATCC NSCLC it was -8.41% (active); in the assay on 786-0 renal it was -85.2% (active); with COLO 205 colon, -55.9% (active).
Turning to `CCCCCCOc1ccc(/C=N/Nc2cc(C)nc3ccc(Cl)cc23)cc1`, the growth in the assay on NCI-H23 lung was 68.3%; with NCI-H226 lung it was 87.8%; in the assay with NCI-H322M lung, 14.6%; in the assay with HOP-62 NSCLC, -51.6% (active); in the assay on NCI-H460 lung, -80% (active); in the assay on HOP-92 NSCLC, 69.5%. In addition, the growth is -42.9% (active) with NCI-H522 lung, -43.1% (active) with A549/ATCC NSCLC, -82.2% (active) in the assay on 786-0 renal and -48.4% (active) in the assay with COLO 205 colon.
Turning to `CCNC(=O)Oc1ccc(/C(=C(\C)c2ccccc2)c2ccc(OCCN(CC)CC)cc2)cc1`, the growth in the assay with NCI-H23 lung was 78.9%; with NCI-H226 lung, 95.6%; with NCI-H322M lung, 99%; in the assay with HOP-62 NSCLC, 96.2%; with NCI-H460 lung, 86.6%; with HOP-92 NSCLC it was 70.9%. Besides, the growth in the assay with NCI-H522 lung is 93.7%; with A549/ATCC NSCLC it was 65.5%; with 786-0 renal, 66.3%; with COLO 205 colon it was 52.2%.
Consider `ClC1=C(Br)C(Br)(Br)C(=C(Br)Br)C1(Br)Br`, for which the growth was 104% with NCI-H23 lung; 93.6% with NCI-H226 lung; 99% in the assay on NCI-H322M lung; 121% in the assay on HOP-62 NSCLC; 94.7% in the assay with NCI-H460 lung; 94% in the assay on HOP-92 NSCLC. Also, the growth in the assay with NCI-H522 lung is -25% (active); in the assay with A549/ATCC NSCLC, 94.6%; in the assay with 786-0 renal it was 109%; with COLO 205 colon, 57.3%.
As to `C[C@H]1[C@H](C)CC[C@]2(C(=O)NCC#CCN3CCN(C)CC3)CC[C@]3(C)C(=CC[C@@H]4[C@@]5(C)Cc6c([nH]c7ccccc67)C(C)(C)[C@@H]5CC[C@]43C)[C@H]12`, the growth was 100% with NCI-H23 lung; 100% in the assay on NCI-H226 lung; 92.8% with NCI-H322M lung; 93.1% in the assay with HOP-62 NSCLC; 3.53% (active) in the assay on NCI-H460 lung; 63.8% with HOP-92 NSCLC. The growth in the assay on NCI-H522 lung was 82.6%; in the assay with A549/ATCC NSCLC, 69.7%; in the assay with 786-0 renal it was 66.9%; in the assay with COLO 205 colon it was 53.1%.
`COc1cc2c(c(OC)c1OC)CCC(c1cccc(NC(=O)c3cccc(Br)c3)c1)O2` (stereo not given): the growth was 95.1% in the assay with NCI-H23 lung; 93.7% in the assay on NCI-H226 lung; 98.5% in the assay with NCI-H322M lung; 99.8% in the assay with HOP-62 NSCLC; 100% with NCI-H460 lung; 94% in the assay with HOP-92 NSCLC. Moreover, the growth in the assay on NCI-H522 lung was 81%; in the assay with A549/ATCC NSCLC, 81.2%; in the assay on 786-0 renal it was 93.7%; in the assay with COLO 205 colon, 98.3%.
For the compound `CN(C)CC(O)c1ccc(/C=C/c2ccc(Cl)cc2)cc1` (stereo not given), the growth in the assay on NCI-H23 lung is 33.5%; in the assay on NCI-H226 lung, 73.4%; in the assay on NCI-H322M lung, -9.83% (active); in the assay on HOP-62 NSCLC, -50.2% (active); with NCI-H460 lung, -54.6% (active); in the assay on HOP-92 NSCLC, 15.5%. The growth was -84.4% (active) with NCI-H522 lung, -92.3% (active) with A549/ATCC NSCLC, 13.8% in the assay on 786-0 renal and -46.4% (active) in the assay on COLO 205 colon.
Regarding `C=CCn1c(-c2ccc(-c3nc4ccc(C)cc4[nH]3)cc2)n[nH]c1=S`, the growth with NCI-H23 lung is 94.6%; in the assay on NCI-H226 lung, 94.1%; in the assay with NCI-H322M lung, 102%; with HOP-62 NSCLC, 97.7%; in the assay with NCI-H460 lung, 105%; in the assay on HOP-92 NSCLC, 117%. The growth in the assay on NCI-H522 lung is 90.7%; in the assay on A549/ATCC NSCLC, 99.2%; in the assay on 786-0 renal, 107%; with COLO 205 colon, 120%.
In the case of `Nc1c(C(=O)Nc2cccc3cnccc23)sc2nc3c(cc12)C(=O)CCC3`, the growth is 92.6% with NCI-H23 lung; 92.7% in the assay on NCI-H226 lung; 102% in the assay on NCI-H322M lung; 90.5% in the assay on HOP-62 NSCLC; 78.2% in the assay with NCI-H460 lung; 80.5% in the assay on HOP-92 NSCLC. Also, the growth in the assay with NCI-H522 lung is 40.4%; in the assay with A549/ATCC NSCLC, 87.4%; with 786-0 renal it was 91.3%; in the assay with COLO 205 colon, 108%.
As for `COc1ccc(CC(C)=C(c2ccc(OCCN3CCCCCC3)cc2)c2ccc(OCCN3CCCCCC3)cc2)cc1`, the growth in the assay on NCI-H23 lung was -87.9% (active); in the assay on NCI-H226 lung, -74.4% (active); in the assay on NCI-H322M lung, -99.3% (active); in the assay with HOP-62 NSCLC it was -77.4% (active); in the assay on NCI-H460 lung, -95% (active); with HOP-92 NSCLC, -73.7% (active). The growth in the assay with NCI-H522 lung was -82.4% (active); in the assay on A549/ATCC NSCLC, -86% (active); in the assay on 786-0 renal, -72.1% (active); with COLO 205 colon it was -67.5% (active).
Take `COc1ccc2[nH]c(=O)c(CN3CCN(c4nccc(-c5ccc(Cl)cc5)n4)CC3)cc2c1`: the growth in the assay with NCI-H23 lung was 91.2%; in the assay with NCI-H226 lung, 94.4%; in the assay with NCI-H322M lung, 85.4%; with HOP-62 NSCLC, 80.1%; with NCI-H460 lung, 76.3%; with HOP-92 NSCLC, 101%. Besides, the growth is 77% in the assay with NCI-H522 lung, 73.9% in the assay with A549/ATCC NSCLC, 85.2% with 786-0 renal and 95.9% in the assay with COLO 205 colon.
